Shown are actives, neighbours in structure and some others; about 19% of the full set was active somewhere.
uPA surface inh: qHTS for Inhibitors of Cell Surface uPA Generation. cell surface uPA generation assay, qHTS. Potency, µM (highest dose often 38.3 µM), for the others: top-dose activity change, negative = inhibition, most hits filed as inhibitors. 330,000 compounds, 0.31% hits. AID 540303, 2011; active means well fitted inhibition curve with a large enough effect; inconclusive means small, poorly fitted or top-dose-only effect; inactive means no such curve, though single readings can be large or run the other way; tested in mouse RAW 264.7 cells; further: potency means the concentration at half of the fitted maximal effect; nearly all actives have a fitted effect of over 55% in size
TDP1 cell CPT: qHTS for Inhibitors of human tyrosyl-DNA phosphodiesterase 1 (TDP1): qHTS in cells in presence of CPT. chicken DT40 Tdp1-/-;hTDP1 cells + 20 nM CPT, ATP luminescence, 48 h. Potency, µM (series often up to 46.2 µM), for the others: at the top dose activity change, negative = growth inhibition, most hits filed as inhibitors. 420,000 compounds, 12% hits; further: potency means the concentration at half of the fitted maximal effect; nearly all actives have a fitted effect of over 55% in size
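Chicken DT40 Tdp1-/- cells complemented with human TDP1, 400 cells/well, exposed to compounds plus 20 nM camptothecin for at least 48 h at 37 C; viability read as ATP content by CellTiter-Glo luminescence.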
IL1B secr inh: qHTS for Inhibitors of Inflammasome Signaling: IL-1-beta AlphaLISA Primary Screen; activity change, % at 57.5 µM; 360,000 compounds, 4.7% hits; THP-1 LPS/ATP IL-1B secretion, AlphaLISA, 16 h; active compounds read low; in the data active means activity change below about -50%; inconclusive means mostly about -30% to -49%
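THP-1 cells pretreated 1 hr with compounds (up to 57.5 uM final), then stimulated with LPS (250 ng/mL final) plus ATP (1.25 mM final); secreted IL-1B measured by AlphaLISA after 16 hr, decreased signal indicating inhibition.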
HT1080 IDH1KD tx: qHTS for induction of synthetic lethality in tumor cells producing 2HG: qHTS for the HT-1080-IDH1KD cell line; HT-1080 IDH1 knockdown viability, ATP luminescence, 48 h; Potency, µM (titrated, usually from 46.1 µM), for the others: top-dose activity, negative = toxicity, usual class: cytotoxic; 360,000 compounds, 2% hits; AID 686971, 2013;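 further: potency means the concentration at half of the fitted maximal effect; 0% = DMSO wells and -100% = cell-free medium wells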
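Viability of IDH1-knockdown HT-1080 fibrosarcoma cells was assessed by CellTiter-Glo after 48 h at 37 °C with titrated compound; concentration-effect curves were classified by fit quality and response size.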
TDP1 cell noCPT: qHTS for Inhibitors of human tyrosyl-DNA phosphodiesterase 1 (TDP1): qHTS in cells in absence of CPT; AID 686978, 2013; DT40 Tdp1-/- hTDP1 cells, no CPT, ATP luminescence, 48 h; 420,000 compounds, 15% hits; Potency, µM (titrated, usually from 46.2 µM), for the others: top-dose activity change, negative = growth inhibition, most hits filed as inhibitors; further: potency means the concentration at half of the fitted maximal effect; nearly all actives have a fitted effect of over 55% in size
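Chicken DT40 Tdp1-/- cells complemented with human TDP1, screened without camptothecin (DMSO vehicle only), 400 cells/well. Compounds pin-transferred, cells incubated at 37 °C for at least 48 hr. Growth read as ATP-dependent luminescence (CellTiter-Glo, 30 min at RT).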
HT1080NT lethal: qHTS for induction of synthetic lethality in tumor cells producing 2HG: qHTS for the HT-1080-NT fibrosarcoma cell line; HT-1080-NT fibrosarcoma viability, CellTiter-Glo ATP luminescence, 48 h; Potency, µM (top dose mostly 46.1 µM), for the others: at the highest dose activity, negative = less viability, usual class: cytotoxic; 360,000 compounds, 1.6% hits; AID 686970, 2013;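 further: NT is the 2HG producing partner of a matched IDH1 knockdown line; potency means the concentration at half of the fitted maximal effect; 0% = DMSO-treated cells and -100% = media-only wells without cells; nearly all actives have a fitted effect of over 55% in size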
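Toxicity toward the 2HG-producing NT line was scored as %Activity, normalised to DMSO and no-cell wells, from CellTiter-Glo luminescence after 48 hours' treatment.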
Starred values were filed as active, the others as inactive; ? = inconclusive; . = no result shown. Unless noted, the call rests on the fitted dose curve; in most records, active means well fitted curve in the direction sought with a large enough effect; inconclusive means small, poorly fitted or top-dose-only effect, or another doubt; inactive means no such curve, though single readings can be large; an effect the other way counts as inactive or inconclusive. Unless noted, on the % scale 0 is the no-effect control and ±100 the full control effect.

SMILES	uPA surface inh	TDP1 cell CPT	IL1B secr inh	HT1080 IDH1KD tx	TDP1 cell noCPT	HT1080NT lethal
O=C(/C=C/c1ccc(Cl)cc1Cl)Nc1ccncc1	1%	?	-5	-13%	15µM*	5%
Cc1c(C(=O)NCC(C)(C)CN(C)C)cnn1-c1nccc(-c2ccccc2F)n1	.	9%	.	.	-3%	.
O=C1CC(c2ccccc2)Cc2[nH]c(=O)c(-c3nc(-c4ccc(F)cc4)cs3)cc21 (stereo not given)	.	5.2µM*	.	.	3.3µM*	.
COC(=O)C1=C(C)N(Cc2ccccc2)C(=NCCc2ccccn2)N[C@H]1c1cccc(F)c1	-27%	16µM*	-55*	0%	?	-12%
O=C(c1ccc(OC2CCN(C/C=C/c3ccc(F)cc3)CC2)cc1)N1CCCC1	-8%	26µM*	-71*	?	?	-12%
COc1cccc(C2C=C(c3ccccc3)Nc3c(C(=O)Nc4ccccc4)cnn32)c1OC (stereo not given)	.	16µM*	.	.	15µM*	.
COc1ccccc1N(CC(=O)NCCSc1ccccc1)S(=O)(=O)c1ccc(C)cc1	.	?	.	.	16µM*	.
Nc1ncnc2c1ncn2[C@@H]1O[C@H](COP(=O)(O)OP(=O)(O)OC[C@H]2OC(O)[C@H](O)[C@@H]2O)[C@@H](O)[C@H]1O (stereo not given in full)	.	-20%	.	.	?	.
Nc1ccn([C@@H]2O[C@H](C(=O)N3CCCN(Cc4cccs4)CC3)[C@@H](O)[C@H]2O)c(=O)n1	.	18%	6	5%	0%	1%
Cc1ccc(NC(=O)Cn2c(=O)n(CCc3ccccc3)c(=O)c3c4c(sc32)CCCC4)cc1C	.	8%	.	.	-3%	.
CSCCC(NS(=O)(=O)c1ccc2c(c1)oc(=O)n2C)C(=O)NCc1ccc(Cl)cc1 (stereo not given)	.	-10%	.	.	-6%	.
Cc1c(CNC(C)CCc2ccccc2)c(C(=O)O)c(C)n1Cc1ccc(F)cc1 (stereo not given)	.	-20%	.	.	-22%	.
CCOc1cc(-c2cc(-c3ccc(N)cc3)nc(N)c2C#N)ccc1O	7%	15µM*	-62*	?	18µM*	?
COc1ccc(N(CC(=O)NCCc2ccccc2)S(=O)(=O)c2ccccc2)c(OC)c1	.	21µM*	.	.	21µM*	.
CC1CN(C(=O)COC(=O)c2cnc(Cl)c(Cl)c2)CC(C)O1 (stereo not given)	-15%	6%	-72*	5%	-1%	2%
CCOC(=O)c1ccc(N=C2SC(C(=O)Nc3ccc(C(=O)O)cc3)CC(=O)N2Cc2cccs2)cc1 (stereo not given)	0%	?	-17	?	?	-18%
Cc1ccc(Cl)cc1Nc1nn2c(=O)c3ccc(C(=O)NCc4ccc(F)cc4)cc3nc2s1	.	2.1µM*	.	.	4.6µM*	.
CC(=O)c1cc2c(cc1F)C(C)(C)CCC2(C)C	1%	?	21	-1%	-11%	-1%
COc1cccc(-c2sc3ccc(OC)cc3c2-c2ccc(O)cc2)c1	25%	?	7	-22%	?	-24%
CCc1ccc(CNC(=O)c2cnc3sc(N(CC)CC)nn3c2=O)cc1	.	13µM*	.	.	?	.
CC(C)COC(=O)N1CCCCC1c1cc(C(=O)NCc2cccnc2)no1 (stereo not given)	.	-20%	13	12%	-29%	5%
COC(=O)C1=CCCCC(O)=C1C(=O)OC	.	-3%	-3	-1%	-3%	10%
CCN(c1ccccc1)S(=O)(=O)c1nnc(NC(=O)COc2ccc(OC)cc2)s1	.	-2%	.	.	-8%	.
COC(=O)c1ccc2nc(C3CCCCC3)c3c(c2c1)CCC3	2%	-19%	3	-1%	?	-2%
COc1c(C)cc(Br)cc1C(=O)Nc1ccc(N2CCN(S(C)(=O)=O)CC2)cc1	.	?	-7	-1%	-30%	16%
SMILES	uPA surface inh	TDP1 cell CPT	IL1B secr inh	HT1080 IDH1KD tx	TDP1 cell noCPT	HT1080NT lethal
CCCN1CNc2c(c(=O)[nH]c(=S)n2CCc2ccc(Cl)c(Cl)c2)C1	.	?	.	14%	?	2%
Cc1cc(C2=NNC(=NCCc3ccccc3)SC2)c(C)n1CC1CCCO1 (stereo not given)	-3%	16µM*	-77*	-18%	?	?
COCCN(C(=O)CCC(=O)Nc1cc(C)on1)C(C(=O)NC1CCCC1)c1ccc(C)cc1 (stereo not given)	?	?	-19	-6%	0.33µM*	-7%
CCc1ncc(CN2CCCCC2C(=O)Nc2ccc(Oc3ccccc3)nc2)cn1 (stereo not given)	-4%	1%	6	7%	15%	27%
Cc1ccc(C(=O)N2CCN(Cc3ccc4c(c3)OCO4)CC2)o1	-1%	-5%	-16	-1%	-8%	9%
COC(=O)c1cc2sccc2n1CC(=O)Nc1ccc(C)cc1C	.	-26%	.	.	-23%	.
O=S(=O)(c1ccccc1)N1c2cc(Cl)ccc2Oc2nc3ccccc3nc21	-2%	?	-8	-14%	10µM*	-13%
Cc1cccc(C)c1NC(=O)c1cc(S(=O)(=O)N2CCc3ccccc3C2)ccc1F	.	18µM*	.	.	?	.
CC1(C)S[C@@H]2[C@H](NC(=O)Cc3ccccc3)C(=O)N2[C@H]1C(=O)O (tested in a mixture with another compound)	.	-2%	.	.	?	.
COc1cccc(C(=O)c2cn(CC(=O)Nc3cccc(Cl)c3C)c3nc(C)ccc3c2=O)c1	.	4%	.	.	-18%	.
CCN1CCN(C(c2cccc(Cl)c2)c2c(O)cc(C)n(CCOC)c2=O)CC1 (stereo not given)	.	5%	.	.	-9%	.
COc1cc(NC(=O)CSc2nc3[nH]ncc3c(=O)n2-c2ccccc2)cc(OC)c1OC	.	?	?	-9%	26µM*	0%
O=C(O)c1c[nH]c(=O)c2ccccc12	-3%	-5%	-6	-1%	0%	0%
Cc1nn(-c2ccccc2)c(Cl)c1C(=O)N1CCN(c2ncnc3c2cnn3-c2ccccc2)CC1	-16%	3.3µM*	-74*	?	4.1µM*	21µM*
Cc1cc(Cl)c(OCCCNC2CCCC2)c(Br)c1	-10%	?	-73*	21µM*	?	?
Cc1cc(/C=C2\C=Cc3ccccc32)ccc1N(C)C	.	?	.	.	-21%	.

Source: PubChem
